Experiment [1] is described as follows: Cell Viability - BJ (AID 421; calls by dose curve;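 also: potency is read from the fitted curve at half-maximal effect; cells exposed to compound for 40 hours at 37 °C before readout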). The note with it: BJ fibroblast viability, qHTS. The gist of the method:
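Normal human BJ foreskin fibroblasts, 1500/well in complete medium, treated 40 hr at 37 °C. Cellular ATP by CellTiter-Glo luminescence; normalized to DMSO and 100 uM tamoxifen, AC50 from Hill fit.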
Background: In qHTS, concentration-response curves come from the screen itself.

Experiment [2] is described as follows: Cellular Toxicity (caspase-3) BJ (AID 658). The note with it: BJ fibroblasts, luminescence, normalized: DMSO 0%, staurosporine 100%; series mostly up to 91.7 µM. The method, boiled down: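 Luminescent aminoluciferin-substrate cleavage reports caspase 3/7 activity in normal human BJ fibroblasts after 16 hr compound exposure at 37 °C. Normalized to DMSO (basal) and 10 uM staurosporine (100%); AC50 from Hill fit of concentration-response.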

The nature of experiment [3]: Cellular Toxicity (caspase-3) MRC-5 (AID 659). To be noted: MRC-5 cells, luminescence, normalized: DMSO 0%, 10 µM staurosporine 100%; series mostly up to 91.7 µM. The gist of the method: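 Luminescence from caspase-cleaved aminoluciferin substrate (Caspase-Glo 3/7, 1 hr RT) reports caspase 3/7 activity in MRC-5 lung fibroblasts after 16 hr compound exposure. Normalized to DMSO basal and 10 uM staurosporine as 100%; AC50 from Hill fits.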

A short description of experiment [4]: Cellular Toxicity (caspase-3) Hek293 (AID 664).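 Also: cells exposed to compound for 16 h at 37 °C before readout.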 The note with it: HEK293 caspase-3 activation, DMSO = 0%, 100 µM tamoxifen = 100%; at 92.2 µM (top of the series). The gist of the method:
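HEK293 cells were exposed to compounds in complete medium for 16 hr at 37 °C, then caspase-3/7 activity was read by Caspase-Glo 3/7 luminescence after 20 min at room temperature. Data normalized to DMSO and 100 uM tamoxifen; AC50 from Hill fits.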

Experiment [5] is described as follows: Cellular Toxicity (caspase-3) NIH 3T3 (AID 666).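 Also: caspase signal read after 16 h compound exposure.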 Also: potency is read from the fitted curve at half-maximal effect.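 As to caspase-3 activation: 0% = DMSO basal and 100% = 100 µM tamoxifen stimulation.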 The note with it: NIH 3T3 caspase-3 activation, apoptosis/toxicity; series mostly up to 92.2 µM. The method, boiled down:
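Mouse NIH 3T3 fibroblasts (1000 cells/well) were treated with compound for 16 hr at 37°C in complete medium; caspase-3/7 activity was read by Caspase-Glo luminescence. Normalized to DMSO and 100 uM tamoxifen; AC50 from Hill fits.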

The nature of experiment [6]: MultiTox-Fluor Cytotoxicity Assay - LYMP1-001 - Dead Cells (AID 946).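 Also: 0% = DMSO and 100% = tetraoctylammonium bromide.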 To be noted: LYMP1-001 lymphoblastoid cells, dead-cell protease fluorescence; series mostly up to 92.2 µM. The gist of the method:
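LYMP1-001 lymphoblastoid cells (2500/well) treated 16 h at 37 C. Dead-cell protease cleavage of bis-AAF-R110 read at Ex/Em 485/520. Normalized to DMSO and 15 uM tetraoctylammonium bromide; AC50 from Hill fits.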

Experiment [7] can be described thus: MultiTox-Fluor Cytotoxicity Assay - LYMP1-002 - Live Cells (AID 955). Also: % is scaled to controls: 0 for no effect and ±100 for the full control effect. The note with it: LYMP1-002 lymphoblastoid live-cell protease fluorescence viability; series mostly up to 46.1 µM. The method, boiled down: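 Human lymphoblastoid LYMP1-002 cells, 2500/well in complete medium, rested 5 hr at 37 C, then exposed to compounds for 16 hr at 37 C. Live-cell protease cleavage of GF-AFC read by fluorescence (Ex/Em 405/510) after 60 min at room temperature; AC50 from Hill fits.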

The nature of experiment [8]: MultiTox-Fluor Cytotoxicity Assay - LYMP1-003 - Dead Cells (AID 961). Also: nearly all actives have a fitted effect of over 70% in size. Also: potency is read from the fitted curve at half-maximal effect. The note with it: LYMP1-003 lymphoblastoid cells, dead-cell protease fluorescence; series mostly up to 92.2 µM. The gist of the method:
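LYMP1-003 human lymphoblastoid cells (2500/well) exposed to compound 16 h at 37 C in complete medium; dead-cell protease read with bis-AAF-R110 fluorescence (Ex/Em 485/520) after 60 min at room temperature. Normalized to DMSO and 15 uM tetraoctylammonium bromide; AC50 from Hill fit.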

Experiment [9] is described as follows: MultiTox-Fluor Cytotoxicity Assay - LYMP1-003 - Live Cells (AID 962).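 Also: 0% = DMSO only and full loss = 92 µM tetraoctylammonium bromide; cytotoxic hits lower the live-cell protease signal.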 To be noted: LYMP1-003 lymphoblastoid cells, MultiTox-Fluor live-cell protease fluorescence; series mostly up to 92.2 µM. The method, boiled down: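 LYMP1-003 human lymphoblastoid cells (2500/well) in complete medium were preincubated 5 hr at 37 C, then exposed to compounds for 16 hr at 37 C. Live-cell protease cleavage of GF-AFC read by fluorescence (Ex/Em 405/510); AC50 from Hill fits.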

The nature of experiment [10]: Cell Viability - LYMP2-021 (AID 974).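 Also: compound exposure lasts 24 hours at 37 °C; nearly all actives have a fitted effect of over 55% in size.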 Also: potency is read from the fitted curve at half-maximal effect. The note with it: LYMP2-021 lymphoblastoid cells viability; series mostly up to 92.2 µM. The gist of the method:
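Human lymphoblastoid cells (2500/well) were preincubated 5 hr at 37 C, then exposed to compounds for 24 hr at 37 C in complete medium. Intracellular ATP was read by CellTiter-Glo luminescence; AC50 came from Hill-equation fits of concentration-response data.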

The nature of experiment [11]: Cell Viability - LYMP2-006 (AID 978). Also: nearly all actives have a fitted effect of over 60% in size. Also: potency is read from the fitted curve at half-maximal effect. To be noted: LYMP2-006 lymphoblastoid cell viability, qHTS; series mostly up to 92.2 µM. The method, boiled down:
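Human lymphoblastoid cells (LYMP2-006), 2500/well in complete medium, were treated with compound for 24 hr at 37 C. Cellular ATP was read by CellTiter-Glo luminescence after 30 min, and AC50 values came from Hill-equation fits of concentration-response data.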

Experiment [12] is described as follows: Cell Viability - LYMP1-002 - Assay at 24 hr (AID 993). Also: % is scaled to controls: 0 for no effect and ±100 for the full control effect. To be noted: LYMP1-002 lymphoblastoid cells viability; series mostly up to 92.2 µM. The method, boiled down:
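Human lymphoblastoid LYMP1-002 cells, 2500/well in complete medium, were treated with compounds for 24 h at 37 C; intracellular ATP was read by CellTiter-Glo luminescence. AC50 values came from Hill-equation fits of qHTS concentration-response data.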

Experiment [13] is described as follows: Cell Viability - LYMP1-002 - Assay at 40 hr (AID 994). Also: nearly all actives have a fitted effect of over 60% in size. Also: potency is read from the fitted curve at half-maximal effect. To be noted: LYMP1-002 lymphoblastoid cell viability; series mostly up to 92.2 µM. The method, boiled down:
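Human lymphoblastoid cells, 2500/well in complete medium, were preincubated 5 hr at 37 C, then exposed to compounds for 40 hr at 37 C. Intracellular ATP was read by CellTiter-Glo luminescence after 30 min at room temperature; AC50 from Hill-equation fits.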

A short description of experiment [14]: qHTS Assay for Identification of Small Molecule Inducers of Hypoxia Response (AID 2120; active = well fitted curve in the direction sought with a large enough effect in the signal ratio, with a control signal flat, not every such curve was filed as active; the % refers to the signal ratio; also: 0% is about no effect). To be noted: hypoxia response reporter cells, beta-lactamase ratio readout; series mostly up to 104 µM. The gist of the method:
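HRE-beta-lactamase reporter in CellSensor HRE-bla ME-180 cells, 2500 cells/well in Opti-MEM with 0.5% dialyzed FBS; compounds tested as titration series, 17 h at 37 degrees C. CCF4 substrate 2.5 h at room temperature; AC50 from 460/530 nm ratio.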

For experiment [15], the target named is Peroxisome proliferator-activated receptor alpha (Homo sapiens) (UniProt Q07869). The experiment can be described thus: qHTS assay for small molecule agonists of the peroxisome proliferator-activated receptor alpha (PPARalpha) signaling pathway (AID 651778). Also: % of control where 0% means no effect. The note with it: PathHunter PPARalpha complementation, chemiluminescence, 6 h; hits give high values. The method, boiled down: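 Cells plated at 2,000/well and held overnight at 37 C, 5% CO2, then compound added by pin tool for 6 hr; after PathHunter detection reagent and 60 min at room temperature, chemiluminescence from enzyme complementation was read.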
Sequence of Peroxisome proliferator-activated receptor alpha (Homo sapiens) (Q07869 whole entry, looked up): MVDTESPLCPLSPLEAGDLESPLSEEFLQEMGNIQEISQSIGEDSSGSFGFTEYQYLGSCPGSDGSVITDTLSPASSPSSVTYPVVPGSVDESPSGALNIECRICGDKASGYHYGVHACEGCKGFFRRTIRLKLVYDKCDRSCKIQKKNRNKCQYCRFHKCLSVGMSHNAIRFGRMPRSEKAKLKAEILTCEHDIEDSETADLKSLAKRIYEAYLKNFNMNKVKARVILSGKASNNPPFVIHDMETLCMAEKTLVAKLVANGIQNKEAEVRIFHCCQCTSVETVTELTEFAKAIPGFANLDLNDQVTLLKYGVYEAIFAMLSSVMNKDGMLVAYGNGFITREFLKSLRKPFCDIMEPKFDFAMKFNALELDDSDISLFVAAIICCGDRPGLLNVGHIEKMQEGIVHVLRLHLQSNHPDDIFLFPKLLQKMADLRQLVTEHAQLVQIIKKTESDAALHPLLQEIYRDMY

Experiment [16] can be described thus: qHTS assay for cell viability of the p53RE-bla HCT-116 cell line (AID 743292). Also: % is scaled to controls: 0 for no effect and ±100 for the full control effect; nearly all actives have a fitted effect of over 55% in size. To be noted: p53RE-bla HCT-116 viability, ATP luminescence, 16 h; series mostly up to 95 µM. The method, boiled down:
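Quantitative high-throughput format: compounds in DMSO were pinned onto p53RE-bla HCT-116 cells (4,000/well) and incubated 16 h at 37 C. Total intracellular ATP, read by CellTiter-Glo luminescence, reflects viable cell number.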

The nature of experiment [17]: Cellular Toxicity (caspase-3) HepG2 (AID 654).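 Also: cells exposed to compound for 16 hours before reading; 0% = DMSO alone and 100% = caspase signal from 100 µM tamoxifen.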 The note with it: HepG2 caspase-3 activation, luminescence, 0% = DMSO only, 100% = tamoxifen; series mostly up to 92.2 µM. The method, boiled down: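 HepG2 cells (1500/well) in complete medium were treated with compounds for 16 hr at 37 °C. Caspase-3/7 activity was then read as luminescence from peptide-aminoluciferin cleavage. AC50 came from Hill fits, normalized to DMSO and 100 uM tamoxifen.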

Experiment [18] can be described thus: Cellular Toxicity (caspase-3) N2a (AID 665).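 Also: compound exposure lasted 16 h at 37 °C before readout.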 To be noted: N2a cells, luminescence, normalized: DMSO 0%, 10 µM staurosporine 100%; series mostly up to 92.2 µM. The gist of the method: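 Mouse N2a neuroblastoma cells (1500/well) were treated with compounds for 16 h at 37 °C, then caspase-3/7 activity was read by Caspase-Glo luminescence after 1 h at room temperature. Data were normalized to DMSO and 10 uM staurosporine; AC50 from Hill fits.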

Experiment [19] in a line: Cell Viability - LYMP2-001 (AID 921).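 Also: 0% = DMSO only and full inhibition = tetraoctylammonium bromide control wells; nearly all actives have a fitted effect of over 70% in size.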 The note with it: LYMP2-001 lymphoblastoid cell viability; series mostly up to 92.2 µM. The gist of the method: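 Human lymphoblastoid LYMP2-001 cells, 2500 per well, in complete medium, treated 24 h at 37 C. Viability from cellular ATP by CellTiter-Glo luminescence; AC50 from Hill-equation fits of qHTS concentration-response.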
Experiment [20] is described as follows: Cell Viability - LYMP2-025 (AID 976).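 Also: plate controls were DMSO only for no effect and tetraoctylammonium bromide control for full effect.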 The note with it: LYMP2-025 lymphoblastoid cell viability; series mostly up to 92.2 µM. The method, boiled down:
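Human lymphoblastoid LYMP2-025 cells (2500/well) were pre-incubated 5 hr at 37 C, then treated with compounds for 24 hr at 37 C in complete medium. Viability was read as intracellular ATP by CellTiter-Glo luminescence; AC50 from Hill fits.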

The results in this text go back to PubChem BioAssay (NCATS).

“And” between values parts separate entries of the source, which are not always exact repeats. Identical values can stand only once. Unmarked numbers belong to inactive results. Records with an inconclusive call do not appear. The source made the active and inactive calls. Unless noted, calls follow the shape of the dose curve; as a rule, active = well fitted curve in the direction sought with a large enough effect; inconclusive = small, poorly fitted or top-dose-only effect, or another doubt; inactive = no such curve, though single readings can be large; an effect the other way counts as inactive or inconclusive. A value given as a limit tells only on which side of the number the result lay.

Consider `O=[N+]([O-])/C=C/c1ccccc1`, for which the Potency in experiment [1] is over 92 µM; in [5], 25.1 µM (active); in experiment [8], 50.1 µM (active); in [10], 39.8 µM (active); in [11], 39.8 µM (active). Moreover, the call in [2], in experiment [3], in experiment [6], in experiment [7] and in experiment [9] was inactive. Further, the caspase-3 activation in experiment [4] is -2.17%. In addition, the Potency entry in experiment [12], in experiment [13], in experiment [14] and in experiment [16] was “inactive” throughout. Further, the max response in experiment [15] was -1.42%.

Consider `C(CCOCC1CO1)COCC1CO1` (centres undefined), for which the results for the Potency in [1] and in experiment [13] were over 92 µM and 39.8 µM (active), respectively. Besides, the molecule was called inactive in [17], in [2], in experiment [3], in experiment [18], in experiment [7] and in experiment [9]. Besides, the caspase-3 activation in experiment [4] was 0.467%. Further, the Potency result in experiment [5], in [19], in [8], in [10], in experiment [20] and in experiment [11] was “inactive” each time. Moreover, the Potency result in experiment [12], in [14] and in experiment [16] was “inactive” each time. Moreover, the max response in experiment [15] was -0.765%.

In the case of `CC(C)(C)OOC(=O)c1ccccc1`, in experiment [1], the Potency was over 92 µM. Also, the outcome in experiment [17], in [2], in experiment [3], in experiment [18], in experiment [6] and in experiment [7] was inactive. Further, the molecule was called inactive in experiment [9]. The caspase-3 activation in experiment [4] is -1.73%. Moreover, the Potency result in experiment [5], in experiment [8], in experiment [10], in experiment [20], in experiment [11] and in [12] was “inactive” in each case. Besides, the Potency entry in [13], in experiment [14] and in experiment [16] was “inactive” throughout. The max response in experiment [15] was -5.26% and -0.274%.

On to `O=C(O)CCl`, for which the Potency in [1] was over 92 µM. Moreover, the result in experiment [17], in experiment [2], in experiment [3], in experiment [18], in experiment [6] and in experiment [7] was inactive. Besides, the molecule was called inactive in [9]. Also, in experiment [4], the caspase-3 activation is -1.43%. Moreover, the Potency entry in experiment [5], in experiment [19], in experiment [8], in experiment [10], in experiment [20] and in experiment [11] was “inactive” throughout. Besides, the Potency result in experiment [12], in experiment [13], in [14] and in experiment [16] was “inactive” throughout. Besides, the max response in experiment [15] was -6.37%.
